Source: PubChem BioAssay
An excerpt weighted towards active compounds, which were near 10% of everything screened.
G9a inh: inhibitors of human histone lysine methyltransferase G9a. AID 504332. Potency, µM (series often up to 102 µM), for the others: top-dose activity, negative = inhibition, actives largely listed as inhibitors. G9a H3K9 monomethylation, AlphaScreen, 2 h. Q96KQ7. 8.8% of 350,000 active; also: % is scaled to controls: 0 for no effect and ±100 for the full control effect; nearly all actives have a fitted effect of over 75% in size
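G9a (20 nM) was preincubated 15 min with compound, then reacted 2 h at room temperature with 500 nM biotin-H3K9 peptide and 20 µM SAM. Monomethyl-H3K9 detected by AlphaScreen using anti-H3K9me1 antibody.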
JMJD2A Tudor inh: JMJD2A Tudor domain (human) inhibition. AlphaScreen JMJD2A-Tudor / H3K4me3 peptide binding. Potency, µM (doses to about 114 µM), without a hit: at the top dose activity change, negative = inhibition, actives largely listed as inhibitors. 4.4% of 390,000 active. AID 504339; also: % is scaled to controls: 0 for no effect and ±100 for the full control effect; nearly all actives have a fitted effect of over 50% in size
Target sequence (O75164 whole entry, looked up, the tested form may be a part): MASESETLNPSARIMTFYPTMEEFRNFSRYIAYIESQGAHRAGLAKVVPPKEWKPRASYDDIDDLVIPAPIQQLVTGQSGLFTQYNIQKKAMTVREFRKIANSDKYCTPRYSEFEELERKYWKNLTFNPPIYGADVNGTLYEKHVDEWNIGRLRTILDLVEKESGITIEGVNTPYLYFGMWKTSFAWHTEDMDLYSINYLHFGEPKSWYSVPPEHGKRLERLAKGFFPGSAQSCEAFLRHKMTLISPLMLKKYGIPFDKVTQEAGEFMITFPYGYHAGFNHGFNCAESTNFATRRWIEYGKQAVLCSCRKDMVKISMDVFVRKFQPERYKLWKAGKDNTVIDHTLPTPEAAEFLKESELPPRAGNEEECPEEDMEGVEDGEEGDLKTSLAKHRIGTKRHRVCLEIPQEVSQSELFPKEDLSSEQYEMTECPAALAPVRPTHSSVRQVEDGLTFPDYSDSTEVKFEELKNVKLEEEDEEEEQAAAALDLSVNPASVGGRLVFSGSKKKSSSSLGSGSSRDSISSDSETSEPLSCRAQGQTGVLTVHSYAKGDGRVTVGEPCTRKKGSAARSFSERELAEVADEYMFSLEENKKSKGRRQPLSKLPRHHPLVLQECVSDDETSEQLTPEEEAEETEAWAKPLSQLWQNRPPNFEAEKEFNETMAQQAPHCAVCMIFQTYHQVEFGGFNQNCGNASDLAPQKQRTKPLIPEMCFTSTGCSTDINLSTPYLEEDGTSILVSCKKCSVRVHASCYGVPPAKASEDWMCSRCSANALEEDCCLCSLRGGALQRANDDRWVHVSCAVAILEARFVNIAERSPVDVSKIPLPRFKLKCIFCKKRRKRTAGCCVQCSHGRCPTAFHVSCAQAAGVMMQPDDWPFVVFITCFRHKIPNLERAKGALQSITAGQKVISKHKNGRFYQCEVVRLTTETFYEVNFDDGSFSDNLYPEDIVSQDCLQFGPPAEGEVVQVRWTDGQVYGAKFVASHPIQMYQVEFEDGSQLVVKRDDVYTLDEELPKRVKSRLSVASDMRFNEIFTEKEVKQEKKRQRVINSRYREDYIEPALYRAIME
BAZ2B block: BAZ2B (human) inhibition. 4.4% of 360,000 active. Potency, µM (series often up to 114 µM), for the others: at the top dose activity change, negative = inhibition, most hits filed as inhibitors. AID 504333. AlphaScreen BAZ2B-H3K14Ac peptide displacement; also: % is scaled to controls: 0 for no effect and ±100 for the full control effect; nearly all actives have a fitted effect of over 60% in size
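Multi-concentration screen (max 110 uM) measuring displacement of acetylated histone H3 peptide from BAZ2B by AlphaScreen, using 50 nM protein, 50 nM peptide and 10 ug/mL streptavidin donor plus Ni-chelate acceptor beads.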
HP1b binding inh: HP1-beta chromodomain-methylated histone interaction inhibition; Potency, µM (titrated, usually from 114 µM), without a hit: at the top dose activity change, negative = inhibition, hits mostly inhibitors; P83916; 0.56% of 390,000 active; AlphaScreen HP1-beta / biotin-H3K9me3 peptide binding; also: nearly all actives have a fitted effect of over 70% in size
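AlphaScreen: HP1-beta (50 nM) preformed 30 min with biotin-H3(1-18)K9me3 peptide (50 nM) in PBS pH 7.4, 0.01% Tween-20. Compound added for 30 min at RT, then streptavidin donor/nickel chelate acceptor beads (10 ug/mL) for 30 min.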
GLS inh: glutaminase GLS (human) inhibition; O94925; Potency, µM (titrated, usually from 45.5 µM), for the others: at the top dose activity change, negative = inhibition, hits mostly inhibitors; 0.21% of 410,000 active; GLS enzymatic activity, qHTS titration; also: % is scaled to controls: 0 for no effect and ±100 for the full control effect
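Assay buffer: 45 mM KH2PO4 pH 8.2, 0.02% Tween-20. hKGA acts on L-glutamine (1 mM solution added); product glutamate is reported by an oxidase/peroxidase Amplex Red coupling, with fluorescence taken at baseline and 30 min.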
Active calls of the source: *; ! = a repeat was not active; [ ] = remark or other dose. Calls follow the shape of the dose curve; as a rule, active = well fitted curve in the direction sought with a large enough effect; inconclusive = small, poorly fitted or top-dose-only effect, or another doubt; inactive = no such curve, though single readings can be large; an effect the other way counts as inactive or inconclusive. Potency is read from the fitted curve at half-maximal effect.

What do the screens show for `COC(=O)c1c(C(=O)OC)c2cccc3cc(-c4ccccc4)c4ccc1c4n32`?
G9a inh: inconclusive; JMJD2A Tudor inh: 8.91µM*; BAZ2B block: 2.51µM*; HP1b binding inh: inconclusive; GLS inh: -4.4%

Results for Clc1ccc2c(N/N=C/c3ccccc3Br)ccnc2c1 ?
G9a inh: 26.8%[59 µM]; JMJD2A Tudor inh: inconclusive; BAZ2B block: -4.8%; HP1b binding inh: 3.6%; GLS inh: -1.0%

Results for CN(C)CCC1(C2=CCCC2)CC/C(=C/c2ccc(Cl)cc2)C1=O (stereo unspecified) ?
JMJD2A Tudor inh: -29.9%; HP1b binding inh: -6.0%; GLS inh: 23.6%

What do the screens show for `CCOc1ccc(NC(=O)CSc2nnc3c(n2)[nH]c2ccc(S(=O)(=O)N(C)C)cc23)cc1`?
JMJD2A Tudor inh: inconclusive; HP1b binding inh: -2.1%

How did N#C/C(=C\c1ccccc1)C(=O)Nc1cc(S(=O)(=O)N2CCOCC2)ccc1N1CCCC1 do in these assays?
G9a inh: 44.7µM*; JMJD2A Tudor inh: -34.3%; BAZ2B block: -9.3%; HP1b binding inh: -6.7%; GLS inh: -11.9%

Results for Brc1ccc(-c2csc(NNC3=NCCCCC3)n2)cc1 ?
G9a inh: 12.6µM*; JMJD2A Tudor inh: inconclusive; BAZ2B block: 35.5µM*; HP1b binding inh: -22.3%; GLS inh: -2.0%

How did CCN(C(=O)CSc1nc2ccc(OC)cc2[nH]1)c1c(N)n(Cc2ccccc2)c(=O)[nH]c1=O do in these assays?
G9a inh: 19.4%[2.33 µM]; JMJD2A Tudor inh: -17.8%; BAZ2B block: 6.2%; HP1b binding inh: -5.4%; GLS inh: 4.1%

Results for CCc1ccc(/C(C)=N/NC(=O)CNC(=O)/C=C/c2ccccc2OC)cc1 ?
G9a inh: 18.8%; JMJD2A Tudor inh: -9.3%; BAZ2B block: 5.0%; HP1b binding inh: 2.4%; GLS inh: 6.4%

Results for Oc1ccc2ccccc2c1C1Nc2cccc3cccc(c23)N1 ?
G9a inh: 5.01µM*; JMJD2A Tudor inh: 44.7µM*; BAZ2B block: 39.8µM*; HP1b binding inh: inconclusive; GLS inh: 25.4%

What do the screens show for `O=[N+]([O-])c1ccc(CN2CCCCCC2)s1`?
G9a inh: 10µM*; JMJD2A Tudor inh: 20µM*; BAZ2B block: 39.8µM*; HP1b binding inh: 3.16µM*; GLS inh: 9.1%

How did CO/N=C/c1ccc(Oc2ccc(C)cc2)c([N+](=O)[O-])c1 do in these assays?
G9a inh: 9.1%; JMJD2A Tudor inh: 12.6µM*; BAZ2B block: 2.1%; HP1b binding inh: -0.4%; GLS inh: inconclusive

What do the screens show for `COc1cccc2sc3ccc(C#CC4(N)CCCCC4)cc3c(=O)c12`?
JMJD2A Tudor inh: -29.3%; BAZ2B block: -12.8%; HP1b binding inh: 36.2%; GLS inh: -12.5%

How did Oc1cccc(-c2nc3ccccc3s2)c1 do in these assays?
G9a inh: inconclusive; JMJD2A Tudor inh: -2.3%; BAZ2B block: 9.2%; HP1b binding inh: 59.1%; GLS inh: 14.6%

What do the screens show for `CCCCCCCCCCCCCCCCCCNC(=O)OCC(COP(=O)([O-])OCC[n+]1ccsc1)OC` (stereo unspecified)?
G9a inh: 21.2µM*

How did Cc1nn(-c2ccccc2)c(N)c1N=Nc1cccnc1 do in these assays?
G9a inh: inconclusive; JMJD2A Tudor inh: inconclusive; BAZ2B block: -35.7%; HP1b binding inh: 7.5%; GLS inh: 12.3%

How did Cc1ccc(/C=N/N2CCN(c3ccccc3)CC2)cc1 do in these assays?
G9a inh: -13.4%; JMJD2A Tudor inh: -3.4%; BAZ2B block: 14.5%; HP1b binding inh: 22.4%; GLS inh: 0.0%

How did Cc1cc(C)c2nc3s/c(=C/c4ccccc4)c(=O)n3c2c1 do in these assays?
G9a inh: 1.26µM*; BAZ2B block: 3.4%

How did CNC(=S)N(C1=NCC(c2ccc([N+](=O)[O-])cc2)S1)c1ccccc1 (stereo unspecified) do in these assays?
G9a inh: 35.5µM*; JMJD2A Tudor inh: inconclusive; BAZ2B block: inconclusive; HP1b binding inh: inconclusive; GLS inh: 6.1%

Results for Cc1cccc(N2C(=O)CC(N3CCOCC3)C2=O)c1 (stereo unspecified) ?
G9a inh: -17.6%[59 µM]; JMJD2A Tudor inh: -2.5%; BAZ2B block: 0.6%; HP1b binding inh: 51.2%; GLS inh: -1.2%

Results for CC1(C)Cc2c(C#N)c(N)sc(=S)c2CS1 ?
G9a inh: 25.1µM*; JMJD2A Tudor inh: 50.1µM*; BAZ2B block: -7.9%; HP1b binding inh: inconclusive; GLS inh: 6.0%

What do the screens show for `CCCCn1c(N)c(N(CC(C)C)C(=O)c2cccs2)c(=O)[nH]c1=O`?
G9a inh: inconclusive; JMJD2A Tudor inh: -12.4%; BAZ2B block: -11.0%; HP1b binding inh: 20.7%; GLS inh: -5.2%

What do the screens show for `COc1cccc(CNc2ccc3[nH]c(=O)[nH]c3c2)c1OCc1ccc(F)cc1`?
G9a inh: inconclusive; JMJD2A Tudor inh: 39.8µM*; BAZ2B block: 44.7µM*; HP1b binding inh: inconclusive; GLS inh: 47.5%

Results for COC(=O)Cc1[nH]n(-c2ccccc2)c(=O)c1C(C)=Nc1ccccc1 ?
G9a inh: 50.1µM*; JMJD2A Tudor inh: -22.7%; BAZ2B block: -30.3%; HP1b binding inh: 0.1%; GLS inh: 11.5%

Results for COc1ccc(C2CC(=O)N(Cc3cccc(F)c3)c3ccccc3S2)cc1 (stereo unspecified) ?
G9a inh: 15.3%[59 µM]; JMJD2A Tudor inh: 13.5%; BAZ2B block: 1.6%; HP1b binding inh: 39.7%; GLS inh: -7.4%

How did CCn1c(=O)c2c(n3c(=S)[nH]nc13)-c1ccccc1CC21CCCCC1 do in these assays?
G9a inh: 1.58µM*; JMJD2A Tudor inh: 17.8µM*; BAZ2B block: -33.6%; HP1b binding inh: -13.5%; GLS inh: -12.1%

How did CC1(C)CC(=O)C=C(c2ccc(-c3ccccc3)cc2)C1 do in these assays?
G9a inh: -3.1%[0.501 µM]; JMJD2A Tudor inh: -7.1%; BAZ2B block: 8.3%; HP1b binding inh: 50.2%; GLS inh: 1.3%

What do the screens show for `CCCOc1ccc(NCC(=O)Nc2ccc(C)cc2C)cc1`?
G9a inh: 8.91µM*; JMJD2A Tudor inh: inconclusive; BAZ2B block: inconclusive; HP1b binding inh: -23.7%; GLS inh: -0.3%

How did CC1CCC(C(C)C)C2=C1C(C#N)(C#N)C(C#N)(C#N)C(c1ccccc1)N2 (stereo unspecified) do in these assays?
G9a inh: 7.08µM*; JMJD2A Tudor inh: inconclusive; BAZ2B block: inconclusive; HP1b binding inh: inconclusive; GLS inh: -14.6%
